Source: paper PMC7826789 (International Journal of Molecular Sciences, 2021)

Assays:
Conditions in all cases: Compound Concentration (nM):1000
CSNK2A2 = test system: CSNK2A2
CTK = test system: T1, CTK
T1 construct: gene MATK

DAPK1 = test system: DAPK1
DAPK2 = test system: DAPK2
DAPK3 = test system: DAPK3
DCAMKL1 = test system: T2, DCAMKL1
T2 construct: gene DCLK1

DCAMKL2 = test system: T3, DCAMKL2
T3 construct: gene DCLK2

DCAMKL3 = test system: T4, DCAMKL3
T4 construct: gene DCLK3

DDR1 = test system: DDR1
DDR2 = test system: DDR2
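Further: KINOMEscan scanMAX binding as percent activity remaining versus control; lower means stronger binding.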

SMILES	Percent Control (CSNK2A2) [%]	Percent Control (CTK) [%]	Percent Control (DAPK1) [%]	Percent Control (DAPK2) [%]	Percent Control (DAPK3) [%]	Percent Control (DCAMKL1) [%]	Percent Control (DCAMKL2) [%]	Percent Control (DCAMKL3) [%]	Percent Control (DDR1) [%]	Percent Control (DDR2) [%]
CC1=C(C(=O)Nc2ccc3[nH]ncc3c2)C(c2ccc(Cl)c(Cl)c2)CC(=O)N1 (centres unmarked) [GSK299115A]	79	62	81	83	81	83	55	45	88	81
O=C(Nc1n[nH]c2nc(-c3ccc(O)cc3)c(Br)cc12)C1CC1 [SB-725317]	85	100	55	34	34	89	100	3.5	98	100
Cl.O=C(O[C@H]1CN[C@H](C#Cc2cc3ncnc(Nc4ccc5c(cnn5Cc5ccccc5)c4)c3s2)C1)N1CCOCC1 [GSK200398A]	70	89	95	100	100	82	100	100	92	100
Nc1ncnc2occ(-c3ccc(NC(=O)Nc4cc(C(F)(F)F)ccc4F)cc3)c12 [GW770249X]	93	70	100	100	98	78	76	100	0	1.3
COc1ccccc1-c1cc(/C=C2\C(=O)Nc3ncc(Br)cc32)cc(Br)c1O [GW442130X]	72	99	100	88	88	100	100	89	92	100
Cc1cc(O)cc(C)c1/C=C/c1cncc(C(N)=O)c1 [GW435821X]	78	98	100	100	100	87	100	100	40	74
COc1ccc2c(-c3ccnc(Nc4cccc(OC(F)(F)F)c4)n3)cnn2n1 [GW810372X]	59	100	100	98	100	100	100	100	100	100
Cl.c1ccc(Cc2nc3ccc(Nc4ncnc5ccccc45)cc3[nH]2)cc1 [GR269666A]	100	100	100	99	96	90	100	100	100	100
CC(C)COC(=O)c1ccc2c(c1)/C(=C/Nc1ccc(S(N)(=O)=O)cc1)C(=O)N2 [GW416981X]	1.5	100	24	9.4	9.8	38	100	4.6	100	100
COc1ccc2[nH]c3c4[nH]c5ccc(OC)cc5c4c4c(c3c2c1)C(=O)NC4=O [GW296115X]	56	93	22	4.9	4.8	90	90	19	77	72
COc1ccc2cc(-c3c(-c4ccncc4)nc(-c4ccc(S(C)(=O)=O)cc4C)n3C)ccc2c1 [SB-633825]	79	62	96	88	82	71	85	89	2	58
C[C@@H](Oc1cc(-n2cnc3ccc(OC4CCN(C)CC4)cc32)sc1C(N)=O)c1ccccc1Cl [GSK579289A]	8.4	100	29	49	28	70	83	89	92	90
COc1ccc(COc2ccc(Cc3cnc(N)nc3N)cc2OC)cc1 [GW632580X]	70	94	94	91	91	94	78	100	78	100
COc1cccc(-n2ncc3c(N/N=C/c4ccncc4)ncnc32)c1 [GW784752X]	2.9	99	100	94	93	86	100	71	100	100
COc1cccc(-c2c[nH]c3c(N/N=C/c4ccncc4)ncnc23)c1 [GW814408X]	1.5	100	100	100	100	100	100	56	86	60
O=C1Nc2ccc(C(=O)c3ccco3)cc2C1=Cc1cc(Cl)c(O)c(Cl)c1 [GW406108X]	19	92	22	9.2	10	80	94	100	100	93
CN(C)c1cc2c(Nc3ccc4c(cnn4Cc4ccccc4)c3)ncnc2cn1 [GW282974X]	65	100	100	91	100	85	100	100	66	100
Cl.O=C(Nc1ccc(Oc2ccc3[nH]c(NC(=O)c4ccccc4)nc3c2)cc1)Nc1cc(C(F)(F)F)ccc1F [GW709042A]	72	100	100	100	100	92	96	100	0	16
CCn1c(-c2nonc2N)nc2c(C#CC(C)(C)O)nc(OCCNC)cc21.Cl [GSK949675]	97	100	100	100	100	100	100	66	100	100
CCS(=O)(=O)c1ccc(OC)c(Nc2ncc(-c3cccc(F)c3)o2)c1 [GW621970X]	1.4	100	100	100	100	100	98	100	55	100
